Test [1] in a line: ATG_XTT_Cytotoxicity: Cytotoxicity Assessment in the Attagene TRANS-FACTORIAL HepG2 Assay (AID 2283584). Put shortly:
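HepG2 cells transiently transfected with GAL4-UAS multiple reporter units, dosed 24 h; cytotoxicity read by XTT as loss of signal versus DMSO baseline.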

Test [2] has as its target Cellular tumor antigen p53 (Homo sapiens) (UniProt P04637). The experiment in a line: TOX21_p53_BLA_p2_ratio: Tox21 HCT-116 p53 Agonism Beta-lactamase Assay, Ratio, Phase 2 (AID 2283592). Put shortly:
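First, HCT116 reporter cells settle for 5 h at 37C. Next, DMSO compound solutions are pinned in (217-fold dilution) and left 16 h. Finally, CCF4-AM substrate is loaded 2 h at room temperature and the 460/530 nm ratio read.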

The target is the same in test [3]. The experiment in a line: TOX21_p53_BLA_p3_ratio: Tox21 HCT-116 p53 Agonism Beta-lactamase Assay, Ratio, Phase 3 (AID 2283596). In short, it runs like this: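 Cells were seeded at 4000/well, rested 5 h at 37C, then dosed with DMSO compound solutions (217-fold dilution) for 16 h. CCF4-AM substrate was loaded for 2 h at room temperature, and the 460/530 nm emission ratio was fitted for gain of signal versus DMSO.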

For test [4] the target is unchanged. The experiment in a line: TOX21_p53_BLA_p5_ratio: Tox21 HCT-116 p53 Agonism Beta-lactamase Assay, Ratio, Phase 5 (AID 2283599). In short, it runs like this: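 Beta-lactamase reporter ratio (blue 460 nm over green 530 nm, 405 nm excitation) after 2 h CCF4-AM loading, in HCT-116 cells exposed 16 h at 37 C to compounds pinned at 217-fold dilution. Increases relative to DMSO baseline scored.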

Test [5] shares this target. The experiment in a line: TOX21_p53_BLA_p4_ratio: Tox21 HCT-116 p53 Agonism Beta-lactamase Assay, Ratio, Phase 4 (AID 2283601). In short, it runs like this:
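Signal is the blue/green (460nm/530nm) ratio of cleaved versus uncleaved CCF4-AM substrate, read after 2 h substrate loading. Cells were HCT116 carrying the p53-responsive beta-lactamase reporter, dosed 16 h at 37C, 5% CO2; CellTiter-Glo measured in parallel.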

Test [6] is described as follows: TOX21_p53_BLA_p4_viability: Viability Assessment in the Tox21 HCT-116 p53 Agonism Beta-lactamase Assay, Phase 4 (AID 2283597).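 Note: hits lower the luminescence signal meaning cytotoxicity.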 In short, it runs like this: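 4000 HCT116 cells per well; 5 h attachment; compounds from DMSO, 217-fold dilution; 16 h at 37C. Then CCF4-AM, 2 h RT, followed by CellTiter-Glo, 30 min RT, luminescence. Decrease = cytotoxicity.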
Test [7] in a line: TOX21_p53_BLA_p2_viability: Viability Assessment in the Tox21 HCT-116 p53 Agonism Beta-lactamase Assay, Phase 2 (AID 2283591).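 Note: actives lower the ATP signal meaning cytotoxicity.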 Put shortly:
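Cytotoxicity readout: CellTiter-Glo ATP luminescence, 30 min at room temperature, after the beta-lactamase read. Cells were HCT116 exposed 16 h at 37C to compounds pin-transferred at 217-fold dilution from DMSO stocks.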

A short description of test [8]: TOX21_p53_BLA_p3_viability: Viability Assessment in the Tox21 HCT-116 p53 Agonism Beta-lactamase Assay, Phase 3 (AID 2283593).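 Note: cells exposed to compound for 16 h before reading.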 In short, it runs like this: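 Cellular ATP was quantified by CellTiter-Glo luminescence, read after 30 min at room temperature. Beforehand, HCT116 cells (4000/well) received compound 5 h post-seeding, 217-fold diluted from DMSO, then incubated 16 h at 37C.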

Test [9] can be described thus: TOX21_p53_BLA_p5_viability: Viability Assessment in the Tox21 HCT-116 p53 Agonism Beta-lactamase Assay, Phase 5 (AID 2283600). Put shortly:
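Decreased CellTiter-Glo luminescence denotes lost viability. Exposure: 16 h at 37C, 5% CO2, with compounds from DMSO stocks diluted 217-fold in wells of 4000 cells.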

The record followed here is PubChem BioAssay (EPA / NIEHS).

Inconclusive results are not listed. Some compounds were tested as several samples or in several runs, with calls that do not always agree. Active and inactive are the calls of the source. Rule for the calls: active = hit-call score of the fitted dose curve at least 0.9, where 1 is the maximum; inconclusive = response in the unintended direction; inactive = score below 0.9.

Cellular tumor antigen p53 (Homo sapiens), sequence (P04637 whole entry, looked up): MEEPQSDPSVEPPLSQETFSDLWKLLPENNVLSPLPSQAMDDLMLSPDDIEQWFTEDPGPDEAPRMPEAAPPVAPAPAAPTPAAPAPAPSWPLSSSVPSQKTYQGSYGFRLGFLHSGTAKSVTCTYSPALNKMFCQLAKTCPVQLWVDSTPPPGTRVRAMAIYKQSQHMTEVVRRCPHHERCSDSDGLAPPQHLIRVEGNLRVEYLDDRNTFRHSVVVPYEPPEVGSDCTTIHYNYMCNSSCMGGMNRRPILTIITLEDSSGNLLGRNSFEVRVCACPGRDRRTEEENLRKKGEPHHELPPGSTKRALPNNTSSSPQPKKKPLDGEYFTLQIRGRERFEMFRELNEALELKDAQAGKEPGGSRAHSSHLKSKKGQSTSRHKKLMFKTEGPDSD

As to `CC(=O)OCC(C)OC(C)=O` (centres undefined), the outcome in [1], in [2], in [3], in test [4] and in test [5] was inactive.
For the molecule `Cc1ccc(C(C)c2ccc(C)c(C)c2)cc1C`, the outcome in test [1], in test [2], in test [3] and in [5] was inactive.
For the molecule `c1ccc(CNCc2ccccc2)cc1`, the call in test [1], in [2] and in test [3] was inactive.
With `CC(C)CC(O)Cc1ccccc1` (centres undefined), the result in [1], in [2], in [3] and in [5] was inactive.
Regarding `CCN(CC#N)c1cccc(C)c1`, the molecule was called inactive in test [1], in [2], in [6], in test [4] and in test [5].
As to `CCN(CCO)c1cccc(C)c1`, the outcome in [1], in [2] and in test [3] was inactive.
On to `CC1OC1C1CCC2(C)OC2C1` (centres undefined), for which the molecule was classed as inactive in test [7], in test [2], in test [8], in test [3] and in test [5].
As for `Nc1ccc(-c2ccc(F)cc2)cc1`, the molecule was called inactive in [7], in test [2], in [8], in [3], in test [4] and in [5].
Regarding `C=C(C)[C@H]1CC=C(C)CC1`, the result in test [1], in test [4] and in [5] was inactive.
Turning to `COCCOCCOCCOCCOC`, the molecule was called inactive in [1], in test [6], in test [9] and in test [5].
On to `CC1(C)O[C@@H]2C[C@H]3[C@@H]4C[C@H](F)C5=CC(=O)CC[C@]5(C)[C@H]4[C@@H](O)C[C@]3(C)[C@]2(C(=O)CO)O1`, for which the call in test [7], in [2], in test [8], in test [3], in [6] and in test [4] was inactive. Moreover, the outcome in test [9] and in test [5] was inactive.
`C1CN(SSN2CCOCC2)CCO1`: the result in test [7], in test [2], in test [8], in test [3], in [6] and in test [4] was inactive. Also, the result in [9] and in test [5] was inactive.
For the molecule `C[C@]12C=CC(=O)C=C1CC[C@@H]1[C@@H]2[C@@H](O)C[C@@]2(C)[C@H]1CC[C@]2(O)C(=O)CO`, the molecule was called inactive in test [7], in test [2], in test [8], in [3], in test [6] and in test [4]. For the same molecule, the molecule was classed as inactive in test [9] and in [5].
As to `c1ccc(-c2ccccn2)nc1`, the molecule was called inactive in test [7], in test [2], in test [3], in test [6], in test [4] and in test [9]. For the same molecule, in test [5], the result was inactive.
For the molecule `CC(=O)Oc1ccc(C)cc1`, the molecule was called inactive in test [7], in test [2], in test [8], in test [3], in test [4] and in test [9]. The result in test [5] was inactive.
Take `CCCCCc1ccc(Cl)cc1`: the outcome in test [1], in test [3], in [4] and in test [5] was inactive.
Consider `OC1CCCCCCCCCCC1`, for which the outcome in test [7], in [2], in [8], in test [3], in test [6] and in test [4] was inactive. In addition, the result in test [9] and in [5] was inactive.
With `O=C1OC(=O)c2cc(Oc3ccc4c(c3)C(=O)OC4=O)ccc21`, the call in test [7], in test [2], in test [8], in test [3], in [9] and in test [5] was inactive.
As to `Nc1ccc(N)c(Cl)c1`, the call in test [7], in test [2], in [8], in test [6], in test [9] and in test [5] was inactive. The AC50 – broadly, the midpoint of the concentration-response curve, whichever way the signal moves – in test [2] was 68.3 µM (active); in test [3] it was 76.2 µM (active); in test [5], 72.1 µM (active).
As for `O=P(O)(O)Oc1ccccc1`, the outcome in [1], in test [3], in test [4] and in test [9] was inactive.
Take `CC(C)(Oc1ccc(C2CC2(Cl)Cl)cc1)C(=O)O` (centres undefined): the molecule was classed as inactive in test [7], in test [2], in [8], in [3], in [4] and in test [9]. In addition, the result in test [5] was inactive.
Turning to `CCOC(=O)Cc1cccc2ccccc12`, the outcome in test [7], in test [2], in test [8], in [4] and in test [5] was inactive.
On to `COCC(C)N` (centres undefined), for which the call in [7], in test [2], in test [8], in [3], in test [6] and in test [4] was inactive. In addition, the outcome in test [9] and in test [5] was inactive.
Consider `C=CC(=O)OCCOC(=O)C=C`, for which the outcome in test [7], in [2], in test [8], in test [3], in test [4] and in [9] was inactive. Moreover, the result in [5] was inactive.
Regarding `CC(=O)c1ccc[nH]1`, the outcome in test [7], in test [2], in [3], in test [6], in test [4] and in test [5] was inactive.
For the molecule `CC(C)=CCCC(C)C=O` (centres undefined), the result in test [7], in test [8], in test [6], in test [4], in [9] and in [5] was inactive.
With `O=C(/C=C/C=C/c1ccc2c(c1)OCO2)N1CCCCC1`, the outcome in [7], in test [2], in test [8], in test [6], in test [4] and in [5] was inactive.
With `CCCCC/C=C\C/C=C\CCCCCCCC(=O)OC`, the figures for the AC50 in test [7], in [2] and in test [4] were 66.2 µM (active), 74.7 µM (active) and 73.3 µM (active), respectively. For the same molecule, the molecule was called inactive in test [7], in test [2], in [8], in test [3], in test [4] and in [9]. Besides, in test [5], the outcome was inactive.
Consider `CC(=O)Nc1nnc(S(N)(=O)=O)s1`, for which the molecule was classed as inactive in test [7], in test [2], in test [8], in [3], in [4] and in test [9]. Further, the result in test [5] was inactive.
Take `CCOC(=O)NNc1nncc2ccccc12`: the outcome in test [7], in [2], in [3], in [4], in test [9] and in [5] was inactive.
